Screens deposited in PubChem by National Center for Advancing Translational Sciences (NCATS).
This is one part of a sample in which hits are shown more often than they occur.
AMA1 RON2 block = disrupts binding of P. falciparum AMA1 to RON2. 360,000 tested, 0.2% active. AlphaScreen AMA1-biotinylated RON2 peptide binding. Potency, µM (titrated, usually from 58.2 µM), hits mostly inhibitors. AID 720542; further: nearly all actives have a fitted effect of over 45% in size
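AMA1 (3D7) with his tag at 25 nM final met compounds first, then biotinylated RON2 peptide at 25 nM; detection used donor plus acceptor beads, 10 µg/mL apiece, read by AlphaScreen after 30 min at room temperature.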
AmpC no deterg = inhibitors of E. coli AmpC beta-lactamase without detergent. 330,000 tested, 0.52% active. Potency, µM (highest dose often 57.1 µM), most hits filed as inhibitors. AmpC nitrocefin hydrolysis, absorbance 480 nm, 0.0001% Triton. AID 485341; further: nearly all actives have a fitted effect of over 20% in size
Target sequence (P00811 whole entry, looked up): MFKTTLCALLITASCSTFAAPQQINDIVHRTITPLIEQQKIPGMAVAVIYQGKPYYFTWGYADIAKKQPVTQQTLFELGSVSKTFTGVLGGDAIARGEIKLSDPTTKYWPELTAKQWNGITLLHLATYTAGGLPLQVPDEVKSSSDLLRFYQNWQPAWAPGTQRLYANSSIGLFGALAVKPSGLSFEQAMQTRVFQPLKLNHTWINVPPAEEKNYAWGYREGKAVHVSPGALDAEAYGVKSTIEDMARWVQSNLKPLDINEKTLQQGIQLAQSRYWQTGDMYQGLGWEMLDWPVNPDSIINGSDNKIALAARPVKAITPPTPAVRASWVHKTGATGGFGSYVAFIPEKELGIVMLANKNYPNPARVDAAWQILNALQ
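20 mM phosphate pH 7.0 + 0.01% (detergent screen) or 0.0001% Triton X-100; 5.3 nM AmpC reagent; cpd preinc 15 min RT; nitrocefin (800 uM stock) to start; A480 q20 s × 4 min; Activity was normalised to no-enzyme and no-compound control wells.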
CHX counter = counter-screen for Shiga toxin inhibitors: cycloheximide protein synthesis inhibition. cell reporter, cycloheximide protein synthesis inhibition counterscreen. max response, %. 300,000 tested, 12% active. AID 2314; in the data active means max response mostly above about 13%, no sharp cut-off; inactive means mostly below about 14%; further: read at 38.3 µM for the half of the compounds with a filed dose
Shiga inhibitor = Shiga toxin inhibition. 290,000 tested, 9.2% active. Vero cells, Shiga toxin protein synthesis inhibition reporter. inhibition, % at 38.7 µM; in the data active means inhibition mostly above about 28%, no sharp cut-off; inactive means mostly below about 43%
AmpC inh detg = AmpC beta-lactamase inhibition with detergent present; P00811; AmpC hydrolysis of nitrocefin, absorbance 480 nm, 0.01% Triton; Potency, µM (top dose mostly 114 µM), most hits filed as inhibitors; 370,000 tested, 0.041% active; AID 485294; further: nearly all actives have a fitted effect of over 25% in size
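AmpC (5.3 nM in the dispensed reagent) in 20 mM phosphate pH 7.0 with 0.01% (detergent screen) or 0.0001% Triton X-100 was preincubated with compounds for 15 min at room temperature. Nitrocefin was then added from an 800 uM solution, and hydrolysis was followed at 480 nm.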
SARS PLP yeast = SARS-CoV PLP inhibition in yeast; 330,000 tested, 0.19% active; S. cerevisiae expressing SARS-CoV PLpro, growth rescue; AID 485353; Potency, µM (top dose mostly 32.9 µM), usual class: activators; calls by dose curve; further: nearly all actives have a fitted effect of over 55% in size
Each line names hits and unclear results; the compound was inactive in the other large screens. Unless noted, the call rests on the fitted dose curve; in most records, active means well fitted curve in the direction sought with a large enough effect; inconclusive means small, poorly fitted or top-dose-only effect, or another doubt; inactive means no such curve, though single readings can be large; an effect the other way counts as inactive or inconclusive.

CC(=O)Nc1ccc2c(c1)nc(C)n2-c1ccccc1	CHX counter 13
O=C(CSc1ccc(-c2ccccn2)nn1)N1CCCCC1	CHX counter 30.8, Shiga inhibitor 72.1
COc1ccccc1CN1CC(C(=O)N(C)Cc2nc(C)cs2)CCC1=O (configuration not stated)	CHX counter 17
CCOC(=O)C1=CCC(c2ccccc2)N(S(=O)(=O)c2ccccc2[N+](=O)[O-])C1 (configuration not stated)	none (no result: AmpC no deterg, CHX counter, Shiga inhibitor, AmpC inh detg, SARS PLP yeast)
COc1ccc(C2C(C(=O)c3cccs3)=C(O)C(=O)N2Cc2cccnc2)cc1OC (configuration not stated)	CHX counter 38, Shiga inhibitor 110
Cc1ccc2nc(/C(C#N)=C\c3ccc(Oc4ccc([N+](=O)[O-])cn4)cc3)[nH]c2c1	AmpC no deterg 28µM
N=C1c2ccccc2CN1c1ccc(F)c([N+](=O)[O-])c1	none
COc1ccc(C)c2sc(=NC(=O)c3cccc(N4C(=O)CCC4=O)c3)n(C)c12	CHX counter 20.2
Cc1cn(CCC(=O)Nc2ccc(N3CCOCC3)cc2)c2ccccc12	CHX counter 66, Shiga inhibitor 61
O=C(O)C/C(=C\c1ccc(N2CCOCC2)c([N+](=O)[O-])c1)c1nc2ccccc2s1	CHX counter 20
O=C1CCC(=O)N1OCCCCOc1ccccc1	CHX counter 12
Cc1ccc(OCc2cc(C(=O)NC(C)Cc3cccnc3)no2)cc1C (configuration not stated)	CHX counter 35, Shiga inhibitor 98
COCC(=O)Nc1nc(-c2ccccc2)c(C)s1	none
CC(=O)Nc1ccc(OC(=O)Oc2ccc(NC(C)=O)cc2)cc1	AmpC inh detg inconclusive
C=CCn1c(O)c(C(=O)CCCCCC)c(=O)[nH]c1=O	none
Cc1nc(NC(=S)NC(=O)c2cncc(Br)c2)ccc1Br	none
CC(=O)c1c(C)nc2ccccn12	none
CC(=O)c1cnc(Nc2ccc(C)cc2)s1	CHX counter 30.3, Shiga inhibitor 45.4
O=C(c1ccc(Cl)c(S(=O)(=O)N2CCCCCC2)c1)N1CCCCC1	CHX counter 17, Shiga inhibitor 39
CCc1ccc2[nH]c3nc(SCC(=O)NCC4CCCO4)nnc3c2c1 (configuration not stated)	none
CC(=O)NC(CC(=O)Nc1ccc2c(c1)OCCO2)c1ccccc1 (configuration not stated)	CHX counter 20
COc1cc2c(cc1OC)C(C)N(S(=O)(=O)c1cccs1)CC2 (configuration not stated)	none
COc1cccc(C=NNC(=O)c2ccncc2)c1O	none (no result: AmpC no deterg, CHX counter, Shiga inhibitor, AmpC inh detg, SARS PLP yeast)
Cc1cc(Cl)c(S(=O)(=O)N2CCCC2)cc1OCC(N)=O	none
O=S1(=O)c2cccc3cccc(c23)N1Cc1ccc(-c2nnco2)cc1	none
Nc1n[nH]c(C2CC2)c1N=Nc1ccc(Cl)c(Cl)c1	Shiga inhibitor 51.4
COc1ccc(CCN(C)C2CCCN(C(=O)Cn3cnnn3)C2)cc1OC (configuration not stated)	CHX counter 12
Cc1ccc(S(=O)(=O)NC(=O)Nc2ccc(Cl)cn2)cc1	none
Cc1cc(/C=N\NC(=O)COc2cccc3cccnc23)c(C)n1-c1ccccc1	CHX counter 31, Shiga inhibitor 64
Cc1ccccc1-n1c(SCc2cc(=O)n3ccccc3n2)nc2[nH]ncc2c1=O	none
Cc1occc1C(=O)Nc1ccccc1C#N	none
N/C(=N\OC(=O)CC1CCCCC1)c1cccc([N+](=O)[O-])c1	CHX counter 35, Shiga inhibitor 83
COc1ccc(C(=O)NCCNc2nc3c(C)cccc3cc2C#N)cc1OC	none
CC1=C/C(=N\NC(=S)NCc2ccccc2)CC1	CHX counter 26, Shiga inhibitor 56, SARS PLP yeast inconclusive
O=C(Nc1cccc(-c2nc3ncccc3o2)c1)c1cc2ccccc2o1	CHX counter 22, Shiga inhibitor 85
O=C(N/N=C\c1cccc(Cl)c1)c1n[nH]c2c1CCCC2	CHX counter 58.6, Shiga inhibitor 78.4
COc1cc2cc(C(=O)N3CCOCC3)cc(-c3ccc(C)cc3)c2cc1OC	none
COC(=O)c1cnn(-c2ccc(C)c(C)c2)c1-n1cccc1	CHX counter 20
CC(=O)c1ccc(NS(=O)(=O)c2ccc(N/C=C/C(=O)c3ccc(F)cc3)cc2)cc1	CHX counter 53, Shiga inhibitor 81
O=[N+]([O-])c1cc(/C=N/Nc2nc3ccccc3[nH]2)c(O)cc1O	AMA1 RON2 block inconclusive, CHX counter 43, Shiga inhibitor 104, SARS PLP yeast 16µM
CC(/C=C/c1ccc(O)cc1)=N/O	CHX counter 19, Shiga inhibitor 28
O=C(CSc1nc(N2CCOCC2)nc(N2CCOCC2)n1)Nc1ccc(Cl)cc1Cl	AmpC inh detg inconclusive
O=C(Cc1ccccc1)N1CCN(Cc2ccc(Cl)cc2)CC1	none (no result: AmpC no deterg, CHX counter, Shiga inhibitor, AmpC inh detg, SARS PLP yeast)
CCOC(=O)c1cc2c(nc1N)CC(C)(CC)OC2 (configuration not stated)	CHX counter 49, Shiga inhibitor 116, AmpC inh detg inconclusive
